Compound activity as filed in PubChem.
UDG counterscr – UDG inhibition counter-screen; Potency, µM (series often up to 115 µM), actives largely listed as inhibitors; 0.14% of 91,000 active; AID 1347430; FRET deamination/UDG coupled assay, UDG read, 4 h; note: nearly all actives have a fitted effect of over 65% in size
AID inhibitor – blocks human AID cytidine deaminase activity | 0.32% of 91,000 active | AID 1347428 | Q9GZX7 | AID deamination FRET fluorescence, UDG-coupled, 4 h | Potency, µM (top dose mostly 115 µM), actives largely listed as inhibitors; note: nearly all actives have a fitted effect of over 25% in size
Large screens that a line does not name were inactive. Rows were chosen to be rich in hits. Some 0.47% of all compounds tested hit in one or more screens of this group. Calls come from the whole dose curve; as a rule, active = well fitted curve in the direction sought with a large enough effect; inconclusive = small, poorly fitted or top-dose-only effect, or another doubt; inactive = no such curve, though single readings can be large; an effect the other way counts as inactive or inconclusive.

CN(N=O)c1cc(O)ccc1O	AID inhibitor 28µM
CCC(CN)c1ccccc1 (stereo unspecified)	none
CCCCC/C=C\C/C=C\C/C=C\C/C=C\CCCC(=O)NCC(=O)O	AID inhibitor 79µM
c1ccc(CCNCc2ccc3[nH]ccc3c2)cc1	none
Cc1oc2cc(OCC(=O)N3CCN(C)CC3)ccc2c(=O)c1-c1ccccc1	none
N[C@@H](CCl)C(=O)O	none
Cc1cccc(-n2nnnc2C2(N)CCCCC2)c1	none
COc1cc(-c2c(C#N)c(N)nc3c2c(=O)nc2sccn23)ccc1OCc1ccccc1F	AID inhibitor inconclusive
CCCC12CN3CC(C)(CN(C1)C3c1c(C)[nH]c(=O)[nH]c1=O)C2=O (stereo unspecified)	AID inhibitor 10µM
